# Measurements published in PubChem BioAssay (NCATS).
# Several values for one entry are separate records, joined by “and”; a condition that tells them apart may be missing. Equal entries are not always repeated. Records with an inconclusive call do not appear. Values without a mark were called inactive. Calls come from the whole dose curve; as a rule, active = well fitted activation curve with a large enough effect; inconclusive = small, poorly fitted or top-dose-only effect; inactive = no such curve, though single readings can be large or run the other way.
# Target: Cellular tumor antigen p53 (Homo sapiens) (UniProt P04637)
# Sequence (P04637 whole entry, looked up): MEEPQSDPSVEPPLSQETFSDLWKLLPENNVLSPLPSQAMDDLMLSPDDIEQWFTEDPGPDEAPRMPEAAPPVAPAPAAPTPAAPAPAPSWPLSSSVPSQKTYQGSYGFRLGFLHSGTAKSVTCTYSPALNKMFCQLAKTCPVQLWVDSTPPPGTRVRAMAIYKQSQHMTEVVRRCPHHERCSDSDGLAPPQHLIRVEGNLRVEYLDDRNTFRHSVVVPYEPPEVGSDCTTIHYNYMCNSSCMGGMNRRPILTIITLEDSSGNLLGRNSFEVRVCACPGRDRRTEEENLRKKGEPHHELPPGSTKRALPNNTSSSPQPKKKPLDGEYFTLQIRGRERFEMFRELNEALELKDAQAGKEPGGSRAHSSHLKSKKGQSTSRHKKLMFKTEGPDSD
# Test: Primary qHTS for small molecule compounds that upregulate eGFP-tagged delta133p53alpha (in N-terminal) cells. (AID 2060322);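 note: series mostly up to about 56 µM; 0% = DMSO vehicle and 100% = reference activator; nearly all actives have a fitted effect of over 75% in size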
# Details: NCI-H358 eGFP-delta133p53alpha fluorescence, 24 h; activation: active compounds read high
# Summary of the method: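 NCI-H358 cells pre-induced 24 h with 10 ng/ml doxycycline to express N-terminal eGFP-delta133p53alpha, then dosed 24 h at 37C without doxycycline; fixed, Hoechst-stained, GFP intensity by laser scanning cytometry, normalized to DMSO (0%) and 57.5 uM 5-azacytidine (100%).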
row,SMILES,activation
1,C[C@]12Cc3nonc3C[C@@H]1CC[C@@H]1[C@@H]2CC[C@@]2(C)[C@H]1CC[C@]2(C)O,7.34%
2,CCc1ccc(C2CCNCC2)cc1,20.9%
3,Cc1nnc2n1-c1sc(CCC(=O)N3CCOCC3)cc1C(c1ccccc1Cl)=NC2,-12.6%
4,CCCOC(=O)c1cncn1C(C)c1ccccc1 (centres undefined),17.5%
5,COc1ccc2[nH]cc(CCN(C(C)C)C(C)C)c2c1,23.2%
6,C[C@]12CCC(=O)C=C1CC[C@@H]1[C@@H]2CC[C@]2(C)C(=O)CC[C@@H]12,7.34%
7,CCOC(C(=O)OCCN(C)C)(c1ccccc1)c1ccccc1,-3.95%
8,c1ccc(N2CCNCC2)cc1,-33.3%
9,CC(CC(C(N)=O)(c1ccccc1)c1ccccc1)N(C)C (centres undefined),-9.6%
10,C[C@@H]1CN(C2CCC(C#N)(c3ccc(F)cc3)CC2)CC[C@]1(C(=O)O)c1ccccc1 (some centres undefined),10.7%
11,COc1ccc(CC2NCCc3cc(OC)c(OC)cc32)cc1OC (centres undefined),-6.46%
12,CCN(CCO)CCn1c(Cc2ccccc2)nc2c1c(=O)n(C)c(=O)n2C,16.7%
13,NP(N)(=O)NC(=O)c1ccc(F)cc1,-15.1%
14,CC#C[C@]1(O)CC[C@H]2[C@@H]3C[C@H](C)C4=CC(=O)CC[C@]4(C)[C@H]3CC[C@@]21C,-4.18%
15,CC1(C)CC/C(=C/c2ccc(Cl)cc2)C1(O)Cn1cncn1 (centres undefined),2.51%
16,CCOC(=O)C1(c2ccccc2)CCN(CCc2ccc(N)cc2)CC1,-6.69%
17,CCC(COC(=O)c1cc(OC)c(OC)c(OC)c1)(c1ccccc1)N(C)C (centres undefined),-7.34%
18,C[C@]12CC[C@H]3[C@@H](CCC4=CC(=O)CC[C@@H]43)[C@@H]1CC[C@@H]2O,-0.837%
19,C[C@@H]1O[C@@H](O[C@@H]2C=C3CC[C@@H]4[C@@H](CC[C@]5(C)[C@H](c6ccc(=O)oc6)CC[C@@]45O)[C@@]3(C)CC2)[C@H](O)[C@H](O)[C@H]1O,-11.3%
20,COP(=O)(OC)C(O)C(Cl)(Cl)Cl (centres undefined),-2.51%

row,SMILES,activation
1,O=C(Nc1ccc(Br)cc1)c1cc(Br)cc(Br)c1O,29.9%
2,CCC(C(N)=O)N1CCCC1=O (centres undefined),-3.35%
3,CCOP(=S)(OCC)Oc1cc(C)nc(C(C)C)n1,-8.37%
4,COc1cc(CC#N)cc(OC)c1OC,2.82%
5,COc1cccc([C@@]2(O)CCCC[C@@H]2CN(C)C)c1,13.4%
6,CNC(C)(C)Cc1ccccc1,-3.35%
7,CN(C)CCc1c[nH]c2cccc(OP(=O)(O)O)c12,-1.69%
8,COC(=O)[C@@H](N)CCCN/C(N)=N/[N+](=O)[O-],-1.69%
9,Clc1ccc(COC(Cn2ccnc2)c2ccc(Cl)cc2Cl)cc1 (centres undefined),24.3% and 15.7%
10,CN1CCC(O)(c2ccc(F)cc2)C(C(=O)c2ccc(F)cc2)C1 (centres undefined),-14.1%
11,C1=C2CCCN[C@H]2[C@@H]2C[C@H]1[C@@H]1CCCCN1C2,1.08%
12,CCC(=O)O[C@@H]1C=C2CCC3C(CCC4(C)C3CC[C@@H]4OC(=O)CC)C2CC1 (some centres undefined),6.21%
13,Cc1ccc(-c2nc3ccc(C)cn3c2CC(=O)N(C)C)cc1,-32.2%
14,C=C[C@@H]1CN2CCC1C[C@@H]2[C@@H](O)c1ccnc2ccccc12 (some centres undefined),-22.8%
15,OCCCBr,-36.8%
16,COCC(=O)N(c1c(C)cccc1C)C(C)C(=O)OC (centres undefined),18.6%
17,CCNc1nc(Cl)nc(NCC)n1,8.37%
18,COP(=S)(OC)Oc1ccc(SC)c(C)c1,-15.9%
19,CC(C(O)c1ccccc1)N(C)C/C=C/c1ccccc1 (centres undefined),-4.18%
